Measurements taken from PubChem BioAssay.
Values without a mark were called inactive. Results filed as inconclusive are left out. Calls of active or inactive are those of the source. Unless noted, the limit is not given here; nearly all actives have AC50 up to about 26 µM. Peptide text beside a SMILES is read from it.

Tested on: Aerobactin synthetase IucA (Klebsiella pneumoniae)
Assay: inhibition of K. pneumoniae IucA enzyme – biochemical, Tocris library, absorbance (AID 1345561; call rule not given here;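 also: 100% = enzyme without compound and 0% = no enzyme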)
Details: purified IucA enzyme assay, absorbance (OD) read-out; stronger effect = lower value; concentration not given here

Structure (SMILES)	remaining activity [%]
O=c1c(-c2ccc(O)cc2)coc2cc(O)cc(O)c12	121
CC1(C)NC(=O)N(c2ccc([N+](=O)[O-])c(C(F)(F)F)c2)C1=O	120
Cc1oncc1C(=O)Nc1ccc(C(F)(F)F)cc1	91.8
CCOC(=O)C1=C[C@]2(CC)CCCN3CCc4c(n1c1ccccc41)[C@@H]32	107

Tested on: not listed separately
Assay: viability loss in pontine glioma line – cell-based, SU-DIPG-XVII, MIPE5.0, CellTiter-Glo, qHTS, dose response (AID 1347060);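 as to AC50: cells exposed to compound for 48 hours before viability readout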
Details: CellTiter-Glo ATP luminescence

Structure (SMILES)	AC50	outcome
O=C(Nc1ccc([N+](=O)[O-])cc1Cl)c1cc(Cl)ccc1O	1.05 µM (active)	
CNC[C@H](O)c1cccc(O)c1		inactive
O=NN(CCCl)C(=O)NCCCl		inactive
COc1ccnc(CS(=O)c2nc3ccc(OC(F)F)cc3[nH]2)c1OC (stereo not given)		inactive
COc1ccc2cc3[n+](cc2c1OC)CCc1cc2c(cc1-3)OCO2	18.6 µM (active)	
CN(Cc1cc(Br)cc(Br)c1N)C1CCCCC1	26.3 µM (active)	
O=C(NC(Cc1cc(=O)[nH]c2ccccc12)C(=O)O)c1ccc(Cl)cc1 (stereo not given)		inactive
NC(=O)NO		inactive
Cc1ccc(S(=O)(=O)NC(=O)NN2CC3CCCC3C2)cc1 (stereo not given)		inactive
OC[C@H]1O[C@@H](O[C@@H]2[C@@H](CO)O[C@](O)(CO)[C@H]2O)[C@H](O)[C@@H](O)[C@H]1O		inactive
NNc1nncc2ccccc12		inactive
CCOC(=O)C(C)(C)Oc1ccc(Cl)cc1		inactive
CC(=O)Oc1ccccc1C(=O)O		inactive
NC(=O)c1ncn([C@@H]2O[C@H](CO)[C@@H](O)[C@H]2O)n1		inactive
CN(C)c1ccc(C(=C2C=CC(=[N+](C)C)C=C2)c2ccc(N(C)C)cc2)cc1	1.48 µM (active)	
Cn1cnc2c1c(=O)[nH]c(=O)n2C		inactive
COc1ccc(CCN(C)CCCC(C#N)(c2ccc(OC)c(OC)c2)C(C)C)cc1OC (stereo not given)		inactive

Structure (SMILES)	AC50	outcome
O=c1oc2c(O)c(O)cc3c(=O)oc4c(O)c(O)cc1c4c23		inactive
CN(C)CCc1c[nH]c2ccc(CS(=O)(=O)N3CCCC3)cc12		inactive
COc1cc([C@H]2Oc3cc([C@H]4Oc5cc(O)cc(O)c5C(=O)[C@@H]4O)ccc3O[C@@H]2CO)ccc1O		inactive
C/C=C(/C(=C/C)c1ccc(O)cc1)c1ccc(O)cc1	23.5 µM (active)	
O=C(O)c1cn(-c2ccc(F)cc2)c2cc(N3CCNCC3)c(F)cc2c1=O		inactive
CN1C(C(=O)Nc2ccccn2)=C(O)c2sccc2S1(=O)=O		inactive
COC(=O)Nc1nc2ccc(S(=O)c3ccccc3)cc2[nH]1 (stereo not given)	18.6 µM (active)	
NCC1CCC(C(=O)O)CC1 (stereo not given)		inactive
NC(CO)C(=O)NNCc1ccc(O)c(O)c1O (stereo not given)		inactive
Nc1nc(=S)c2[nH]cnc2[nH]1	0.59 µM (active)	
C1CCC(C(CC2CCCCN2)C2CCCCC2)CC1 (stereo not given)	7.42 µM (active)	
N[C@@H](Cc1ccc(O)c(O)c1)C(=O)O		inactive
NS(=O)(=O)c1cc2c(cc1Cl)NC(C(Cl)Cl)NS2(=O)=O (stereo not given)		inactive
CCCOc1ccc2nc(NC(=O)OC)[nH]c2c1	0.372 µM (active)	
Cc1cc(C2CCCCC2)n(O)c(=O)c1	2.35 µM (active)	
COC(=O)[C@H](Cc1ccccc1)NC(=O)[C@@H](N)CC(=O)O (H-Asp-Phe-OMe)		inactive
CC1=CC(=O)c2ccccc2C1=O	23.5 µM (active)	

Tested on: not listed separately
Assay: viability loss in pontine glioma line – cell-based, SU-DIPG-XIII, MIPE4.0, CellTiter-Glo, qHTS, dose response (AID 1347061; cut-off not given, nearly all actives have AC50 up to about 37 µM;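 also: cells exposed to compound for 48 hours before readout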)
Details: CellTiter-Glo ATP luminescence

Structure (SMILES)	AC50	outcome
O=C(Nc1ccc([N+](=O)[O-])cc1Cl)c1cc(Cl)ccc1O	0.935 µM (active)	
CNC[C@H](O)c1cccc(O)c1		inactive
O=NN(CCCl)C(=O)NCCCl		inactive
CN(Cc1cc(Br)cc(Br)c1N)C1CCCCC1		inactive
Cc1ccc(S(=O)(=O)NC(=O)NN2CC3CCCC3C2)cc1 (stereo not given)		inactive
OC[C@H]1O[C@@H](O[C@@H]2[C@@H](CO)O[C@](O)(CO)[C@H]2O)[C@H](O)[C@@H](O)[C@H]1O		inactive
NNc1nncc2ccccc12		inactive
CCOC(=O)C(C)(C)Oc1ccc(Cl)cc1		inactive
NC(=O)c1ncn([C@@H]2O[C@H](CO)[C@@H](O)[C@H]2O)n1		inactive
CN(C)c1ccc(C(=C2C=CC(=[N+](C)C)C=C2)c2ccc(N(C)C)cc2)cc1	2.96 µM (active)	
Cn1cnc2c1c(=O)[nH]c(=O)n2C	23.5 µM (active)	
COc1ccc(CCN(C)CCCC(C#N)(c2ccc(OC)c(OC)c2)C(C)C)cc1OC (stereo not given)		inactive
O=c1oc2c(O)c(O)cc3c(=O)oc4c(O)c(O)cc1c4c23		inactive
CN(C)CCc1c[nH]c2ccc(CS(=O)(=O)N3CCCC3)cc12		inactive
COc1cc([C@H]2Oc3cc([C@H]4Oc5cc(O)cc(O)c5C(=O)[C@@H]4O)ccc3O[C@@H]2CO)ccc1O		inactive
C/C=C(/C(=C/C)c1ccc(O)cc1)c1ccc(O)cc1		inactive
O=C(O)c1cn(-c2ccc(F)cc2)c2cc(N3CCNCC3)c(F)cc2c1=O		inactive
CN1C(C(=O)Nc2ccccn2)=C(O)c2sccc2S1(=O)=O		inactive
NCC1CCC(C(=O)O)CC1 (stereo not given)		inactive
NC(CO)C(=O)NNCc1ccc(O)c(O)c1O (stereo not given)		inactive
O=c1c(-c2ccc(O)cc2)coc2cc(O)cc(O)c12		inactive
N[C@@H](Cc1ccc(O)c(O)c1)C(=O)O		inactive
CCCOc1ccc2nc(NC(=O)OC)[nH]c2c1		inactive
Cc1cc(C2CCCCC2)n(O)c(=O)c1	16.6 µM (active)	
COC(=O)[C@H](Cc1ccccc1)NC(=O)[C@@H](N)CC(=O)O (H-Asp-Phe-OMe)		inactive
CC1=CC(=O)c2ccccc2C1=O	23.5 µM (active)	
CCOC(=O)C1=C[C@]2(CC)CCCN3CCc4c(n1c1ccccc41)[C@@H]32	26.4 µM (active)	
